Experimental data taken from PubChem BioAssay AID624417 (National Center for Advancing Translational Sciences (NCATS), 2012).
Screen size: about 410,000 compounds; about 6,400 (1.6%) were called active. Roughly 20% stayed inconclusive and do not appear here. Calls come from the whole dose curve; as a rule, active = well fitted inhibition curve with a large enough effect; inconclusive = small, poorly fitted or top-dose-only effect; inactive = no such curve, though single readings can be large or run the other way. Only a selection was taken, and actives are over-represented in it overall.

Each compound was assayed against Glucagon-like peptide 1 receptor (Homo sapiens) (UniProt P43220) (assay: qHTS of GLP-1 Receptor Inverse Agonists (Inhibition Mode)). Conditions: HEK293 GLP-1R CRE-luciferase, luminescence, 24 h, GLP-1R form is constitutively active; series mostly up to 38.3 µM; activity change, negative = inhibition: at the top concentration.
Chain of Glucagon-like peptide 1 receptor (Homo sapiens) (P43220 whole entry, looked up): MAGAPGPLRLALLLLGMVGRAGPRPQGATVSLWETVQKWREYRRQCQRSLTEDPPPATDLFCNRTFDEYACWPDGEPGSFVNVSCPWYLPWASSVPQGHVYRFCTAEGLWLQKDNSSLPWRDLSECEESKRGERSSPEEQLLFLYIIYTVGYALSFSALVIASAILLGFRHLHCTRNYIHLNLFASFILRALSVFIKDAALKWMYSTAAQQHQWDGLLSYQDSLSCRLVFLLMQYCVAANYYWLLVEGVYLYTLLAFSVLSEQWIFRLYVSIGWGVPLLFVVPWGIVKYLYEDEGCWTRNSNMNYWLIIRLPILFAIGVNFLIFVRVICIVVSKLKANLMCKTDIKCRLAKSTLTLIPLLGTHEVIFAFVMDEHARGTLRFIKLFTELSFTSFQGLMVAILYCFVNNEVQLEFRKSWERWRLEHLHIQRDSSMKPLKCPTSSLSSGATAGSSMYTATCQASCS
Description: The overall goal of this project was to develop a novel assay for discovering small molecule ligands for class B1 G protein-coupled receptors (GPCRs). Very few agonists (or inverse agonists in inhibition mode) with generally weak activity for this entire group of physiologically important receptors are known to date. To establish proof-of-principle that this critical bottleneck can be overcome with a suitable screening approach, our studies focused on the class B1 receptor for glucagon-like peptide-1 (GLP-1R), a potential therapeutic target for diabetes and neurodegenerative disease. The assay was developed using a cell-based functional readout. Toward this goal, stably transfected HEK293 cell clones were established that co-express (i) a cAMP-responsive luciferase reporter gene, and (ii) constitutively active GLP-1R that upon ligand interaction inhibit (inverse agonists) the luciferase activity. In addition, two control cell lines were developed: (i) one that express only the cAMP-responsive reporter gene to enable initial exclusion of GLP-1R independent effects of candidate probes; and (ii) one with the reported gene cloned with another constitutively active orphan receptor GPR119 to enable exclusion of GLP-1R independent inhibitor effects of candidate inverse agonists. To that end, this assay was optimized for 1536-well format and screened against the MLSMR. […] NIH Molecular Libraries Probe Production Network [MLPCN] NIH Chemical Genomics Center [NCGC] Grant: NS064851 PI Name: Martin Beinborn, Tufts Medical Center
Six ul of cell suspension (200 cells/uL in DMEM + 10% Nu serum + 1% pen-strep) is dispensed in a white solid 1536-well plate. The plates are incubated for 12 hours at 37 deg C at 5% CO2 followed by addition of 23 nL compounds. After 24 hr incubation at 37 deg C and 5% CO2, 3 uL of luciferase assay detection reagent is added. A luminescence read is obtained on the PerkinElmer Viewlux after 12 min incubation at room temperature.
% is set by controls: 0 for no effect and ±100 for the full control effect; potency is the fitted concentration of half-maximal effect.
Note: nearly all actives have a fitted effect of over 55% in size.

Activity change, negative = inhibition, inactive:
CN(C)S(=O)(=O)c1cccc(NC(=O)Cc2ccsc2)c1 31.4%
Cc1ccc(CCNC(=O)CN2C(=O)CSc3ccc(S(=O)(=O)N4CCOCC4)cc32)cc1 -35.8%
CCC(=O)Nc1ccc(C(=O)N2CCN(C(=O)c3ccco3)CC2)cc1 9.34%
Cc1ccccc1OS(=O)(=O)c1cccc([N+](=O)[O-])c1 -32.3%
COc1ccc(N2c3ccccc3CN(Cc3ccccc3)[C@@H](C)[C@H]2Cc2ccc(-c3ccccc3)cc2)cc1 8.83%
O=C(NCc1ccccc1)C1=C[C@@H](c2ccccc2)C[C@@H](OCCCCO)O1 10.3%
Nc1cc(C(=O)N2CCN(c3ccccc3Cl)CC2)ccc1N1CC2CC(C1)c1cccc(=O)n1C2 (stereo unspecified) 1.93%
O=C(Nc1sc2c(c1C(=O)O)CCC2)c1ccccc1F -23.1%
CCc1nc2c(OCCOc3ccccc3)cccn2c1N(C)C(=O)c1ccc(OC)cc1 10.8%
CCCCc1nc2ccc(F)cc2cc1C 29.3%
CCc1ccc(N(CC(=O)NCc2cccnc2)S(=O)(=O)c2ccccc2)cc1 -16.9%
O=C(Nc1nnc(-c2ccccc2F)s1)c1ccccc1F 42.3%
COc1ccc(-c2[nH][nH]c(=O)c2NC(=O)c2ccc([N+](=O)[O-])cc2)cc1 29.1%
COc1ccc(C(=O)O)cc1S(=O)(=O)NC1CCN(Cc2ccccc2)CC1 7.59%
CCCOc1cccc(C(=O)NCCCNC(=O)c2cccnc2)c1 20.7%
O=C(NCc1ccc2c(c1)CCN2C(=O)c1ccccc1)c1ccccc1 0.837%
CN(C)c1nc(Nc2ccc(Cl)c(Cl)c2)nc(N(C)C)n1 -36.4%
CCc1cccc(NC(=O)CSc2nccn2C)c1 0.0761%
CC(=O)NCC(=O)N1CCCC(C(=O)c2ccc3c4c(cccc24)CC3)C1 (stereo unspecified) 8.71%
CC1(Oc2cccc(F)c2)CCN(Cc2ccccc2OC(F)F)C1 (stereo unspecified) -4.31%
Cc1cccc(CN2CCN(C3CN(Cc4cn(Cc5ccccc5F)nn4)S(=O)(=O)C3)CC2)c1 (stereo unspecified) -2.68%
COc1ccc(CN2C[C@H]3CON(C)[C@H]3C[C@H]2c2ccc(-c3cccc(F)c3)cc2)cc1 11.3%
CC(=O)Nc1ccc(C=Cc2ccc([N+](=O)[O-])cc2)cc1 9.15%
Cc1ccc(-c2noc(CSc3nnc(-c4ccc(Cl)cc4)n3C)n2)cc1 12.7%
COc1cc2c(cc1OC)C(C(C)C)=NC(C)(C)C2 41.3%
C[C@H]1Cn2cnc(C(=O)N[C@H](C)c3ccccc3)c2C(=O)N1 8.44%
Cc1ccccc1CNC(=O)c1ccc(NC(=O)N2CCCCc3ccccc32)cc1 2.26%
O=C(Nc1ccc(N2CCOCC2)cc1)c1cccc2c(-c3ccc(F)c(F)c3)coc12 6.21%
COc1cccc(N2CCN(CC(=O)Nc3ccnn3C3CCCC3)CC2)c1 -24.6%
C[C@H]1CN([C@@H](C)CO)C(=O)c2cc(Br)cnc2O[C@H]1CN(C)S(=O)(=O)c1cccs1 5.81%
O=C(O)c1cccc(NC(=S)N/N=C/c2c[nH]c3ccccc23)c1 -14.5%
COC(=O)c1ccc(C(NC(=O)OCc2ccccc2)/C(F)=C/[C@@H](C)C(=O)O)cc1 (stereo partly specified) 16.1%
CCCCC(O)C1=C[N+](=O)CC=C1 (stereo unspecified) 17.7%
CSCc1nnc(NC(=O)c2ccc(S(=O)(=O)N3CCCCC3C)cc2)o1 (stereo unspecified) -34%
OC[C@@H]1CN(Cc2cccs2)C[C@H](n2cnc3c(Nc4ccccc4)ncnc32)O1 -1.88%
Cc1cccc(C)c1-n1c(C)cc(/C=C2\C(=O)NN(c3ccccc3)C2=O)c1C -33.4%
COC(=O)c1ccc(Oc2nc(Nc3ccc(F)cc3)nc(N3CCCC3)n2)cc1 2.41%
CN(Cc1ccc(C(F)(F)F)cc1)C(=O)[C@H]1O[C@@H](n2cnc3c(N)ncnc32)[C@H](O)[C@@H]1O 28.2%
CCN1C[C@@H]2[C@@H]3C(=O)N(Cc4ccccc4)C(=O)[C@@H]3[C@](C)(C1=O)N2C(=O)c1ccc(C(C)(C)C)cc1 1.29%
Cc1ccc(-n2ncc3c2CCCC3NC(=O)c2cnccn2)cc1C (stereo unspecified) 8.53%
O=C(C[C@H]1CC[C@@H](NC(=O)c2ccncc2)[C@@H](CO)O1)NCC1CC1 19.3%
Cc1cc(Br)cn2c(Cc3ccsc3)c(-c3ccc(C#N)cc3)nc12 -7.25%
Cc1ccc([C@H]2C[C@H](O)[C@@H](n3cc(COC(=O)c4ccccc4)nn3)CN2CC2CCCCC2)cc1 1.35%
COC(=O)c1ccc(NCC(=O)c2ccccc2)cc1 4.32%
COc1ccc([C@H]2N[C@]3(CCCN(CC4CCCCC4)C3=O)[C@H]3C(=O)N(C)C(=O)[C@@H]23)cc1 -0.512%
COc1ccc([C@H]2N[C@]3(CCCN(Cc4ccco4)C3=O)[C@H]3C(=O)N(C)C(=O)[C@@H]23)cc1 12%
CC(C)C1CC2=C(C(=O)OC(C)(C)O2)C(c2ccc(F)cc2)O1 (stereo unspecified) -19.2%
COc1ccc(S(=O)(=O)N[C@@H]2C=C[C@@H](CC(=O)N3CCc4ccccc4C3)O[C@@H]2CO)cc1 5.11%
C[C@H](NC(=O)[C@@H]1CCCN1C(=O)[C@@H]1CCCN1C(=O)c1ccccc1)c1ccccc1 -4.32%
OCc1ccc(OCCCOc2cccc3cccnc23)cc1 25.8%
O=C(c1ccc(CS(=O)Cc2ccccc2Cl)o1)N1CCN(c2ccccc2)CC1 (stereo unspecified) -1.8%
CNc1cncc(-c2cccc(C(=O)N3CCOCC3)c2)n1 2.33%
CCN(CC)c1ncnc2c1ncn2[C@H]1CN(Cc2cccs2)C[C@@H](CO)O1 38.5%
Cc1cc2c3ccccc3[nH]c(=O)n2n1 23.2%
O=C(NC(Nc1nc2ccc([N+](=O)[O-])cc2s1)(C(F)(F)F)C(F)(F)F)c1ccccc1 -3.99%
C=CCN1CCN(c2ccncc2S(=O)(=O)N2CCN(C)CC2)CC1 2.75%
COc1cccc(/C=C2\SC(=S)N(CCCC(=O)N3CCOCC3)C2=O)c1 -18.9%
CCOc1ccc(NC(=O)c2nc(SCC)ncc2Cl)cc1 -10.7%
COc1ccc(C(=O)OCC(=O)Nc2cc(C)on2)cc1F 4.43%
CCOC(=O)[C@]12CCC=C1N(Cc1ccco1)C(=O)[C@H](CC(=O)N1CCSCC1)C2 8.51%
O=S1(=O)CC(N2CCN(CCO)CC2)CN1Cc1cn(Cc2cccc(Cl)c2)nn1 (stereo unspecified) 13.8%
COc1ccc(NC(=O)[C@H](NC(=O)[C@@H]2Cc3ccccc3CN2)c2ccccc2)cc1 -22.4%
O=C(COc1ccc(Br)cc1)OCC(=O)c1ccc[nH]1 5.29%
CC(=O)OC[C@@H]1CN(Cc2ccccc2)C[C@H](n2cnc3c(NCc4ccco4)ncnc32)O1 7.04%
O=C(CCN1CCCCC1)Nc1ccc(F)c(F)c1 0.244%
Brc1ccc2nc(-c3ccccc3)c(Cc3ccccc3)n2c1 -4.19%
Cc1ccccc1Cn1c(C)c(C(=O)NCc2cccc(C(F)(F)F)c2)sc1=O -0.425%
CC(=O)C1=CCC(c2ccccc2)N(S(=O)(=O)c2ccc(C)cc2)C1 (stereo unspecified) 10%
O=C(CN1CCN(Cc2ccccc2)CC1)Nc1ccc(F)c(F)c1 -20.9%
O=CNc1cc(-c2ccc(C(=O)N3CCOCC3)cc2)cn2c(-c3ccc(F)cc3)cnc12 -5.23%
COc1ccc(C(=O)OCC(=O)N2CC(=O)Nc3ccccc32)cc1Br 17.7%
C[C@H](CO)N1C[C@H](C)[C@@H](CN(C)C(=O)c2cnccn2)Oc2ncc(Br)cc2C1=O 4.24%
COc1cc(NC(=O)C2=C(C)OCCS2)c(Cl)cc1C(=O)NCCCN1CCCC(C)C1 (stereo unspecified) 16.6%
CCCS(=O)(=O)NC(=O)C1(C)CCCN(C(=O)c2cccs2)C1 (stereo unspecified) -0.887%
CCOC(=O)C1=CC[C@@H](c2ccncc2)N(S(=O)(=O)c2ccc(C)cc2)C1 -10.5%

Potency, active:
O=C(CSc1nc(Nc2ccccc2)nc(N2CCOCC2)n1)Nc1cc(Cl)ccc1O 5.62 µM
COC(=O)c1sccc1S(=O)(=O)N(CC(=O)Nc1ccc(C)c(F)c1)c1ccc(C)c(C)c1 8.91 µM
CN(C)C(CNC(=O)c1cccc(S(=O)(=O)Nc2ccc(Br)cc2)c1)c1ccco1 (stereo unspecified) 12.6 µM
O=C(Nc1ccc(Cl)cc1)C1Cc2c(-c3ccc4c(c3)OCO4)ccnc2O1 (stereo unspecified) 11.2 µM
Cc1[nH]c2ccccc2c1C(=O)c1cc([C@H](NC(=O)OC(C)(C)C)C(C)C)sc1N 10 µM
COc1cc(/C=C2/C(=O)NN(c3cccc(Cl)c3)C2=O)cc(Br)c1O 5.01 µM
Cc1cc(C(C)(C)C)oc1C(=O)N(CC(=O)NC1CCCC1)Cc1ccc(Cl)cc1 7.08 µM
O=C(OCCOc1ccccc1Cl)c1cc(S(=O)(=O)N2CCCCC2)ccc1N1CCOCC1 4.47 µM
CC1CC(C)(C)n2c(O)c(N=NC(N)=S)c3cccc1c32 (stereo unspecified) 5.01 µM
CN(C)CCCNC(=S)N1CCN(c2nc(-c3ccccc3)cs2)CC1 3.98 µM
COc1cc(CNC2CCCC2)c(Br)cc1OCc1ccccc1 3.16 µM
Nc1nonc1-n1nnc(C(=O)N/N=C/c2c[nH]c3ccccc23)c1-c1ccccc1 12.6 µM
COc1ccc(-c2cn3ccc(C)cc3n2)cc1 6.31 µM
O=C(Nc1ccc(Cl)cn1)c1ccc2c(c1)OCCO2 7.08 µM
Cc1cccc(C(=O)N2c3nc(-c4ccco4)nn3C3(CCCCC3)[C@@H]3CCCC[C@@H]32)c1 11.2 µM
Cc1ccc(C(C)C)cc1OCC(=O)Nc1ccccc1N1CCCC1 2.51 µM
CCc1cc(C(=O)c2ccc(OC)cc2)c(NC(=O)CN2CCN(C)CC2)s1 4.47 µM
COc1ccccc1-c1sc2ccccc2c1-c1ccc(Br)nc1 10 µM
CCN(CC)S(=O)(=O)c1ccc(Cl)c(C(=O)NC(C)C(c2cccs2)N2CCCC2)c1 (stereo unspecified) 5.62 µM
O=C(NCc1ccccc1)c1ccc(S(=O)(=O)Nc2cccc(C(F)(F)F)c2)cc1 10 µM

Potency, inactive:
O=C(CNC(=O)N1CC(=O)Nc2ccccc21)Nc1ccc(Br)cc1F
